According to PubChem BioAssay (NCATS):
Inconclusive results are not listed. Activity calls are given as the source filed them. Calls come from the whole dose curve; as a rule, active = well fitted curve in the direction sought with a large enough effect; inconclusive = small, poorly fitted or top-dose-only effect, or another doubt; inactive = no such curve, though single readings can be large; an effect the other way counts as inactive or inconclusive.

Tests used:
[1] = system: UISO; experiment: qHTS assay to identify novel small-molecules to repurpose for Merkel cell carcinoma treatment (AID 1296009); conditions: MCC and control cell lines, CellTiter-Glo viability, 72 h; series mostly up to 46 µM; note: nearly all actives have a fitted effect of over 60% in size
Outline: (§1)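 72 hr, 37 degree celsius; NPC 8-pt / MIPE 11-pt dose response; compound pinned in DMSO; CellTiter-Glo, 10 min RT, luminescence; normalized to no-cell and DMSO controls.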

[2] = system: WaGa; experiment: as above; conditions: MCC and control cell lines, CellTiter-Glo viability, 72 h; series mostly up to 46 µM
Outline: as §1

[3] = system: C33A; experiment: Primary qHTS to identify gynecologic anti-cancer compounds using libraries of approved drugs and bioactive compounds (AID 1345084); conditions: Gynecologic cancer cell panel viability, ATPlite luminescence, 48 h; series mostly up to 57.5 µM; note: nearly all actives have a fitted effect of over 55% in size
Outline: (§2)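 Cells, 1,000 per well, plated 16 h, then exposed 48 h at 37 C to compounds. Viability by ATPlite luminescence after 15 min at room temperature.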

[4] = system: CAOV3; experiment: as above; conditions: Gynecologic cancer cell panel viability, ATPlite luminescence, 48 h; series mostly up to 57.5 µM
Outline: as §2

[5] = system: CASKI; experiment: as above; conditions: Gynecologic cancer cell panel viability, ATPlite luminescence, 48 h; series mostly up to 57.5 µM
Outline: as §2

[6] = system: Es-2; experiment: as above; conditions: Gynecologic cancer cell panel viability, ATPlite luminescence, 48 h; series mostly up to 57.5 µM
Outline: as §2

[7] = system: HeLa; experiment: as above; conditions: Gynecologic cancer cell panel viability, ATPlite luminescence, 48 h; series mostly up to 57.5 µM
Outline: as §2

[8] = system: Hek293T; experiment: as above; conditions: Gynecologic cancer cell panel viability, ATPlite luminescence, 48 h, control line for the selectivity index; series mostly up to 57.5 µM
Outline: as §2

[9] = system: JEG-3; experiment: as above; conditions: Gynecologic cancer cell panel viability, ATPlite luminescence, 48 h; series mostly up to 57.5 µM
Outline: as §2

[10] = system: OV90; experiment: as above; conditions: Gynecologic cancer cell panel viability, ATPlite luminescence, 48 h; series mostly up to 57.5 µM
Outline: as §2

[11] = system: PA-1; experiment: as above; conditions: Gynecologic cancer cell panel viability, ATPlite luminescence, 48 h; series mostly up to 57.5 µM
Outline: as §2

[12] = system: SKOV3; experiment: as above; conditions: Gynecologic cancer cell panel viability, ATPlite luminescence, 48 h; series mostly up to 57.5 µM
Outline: as §2

[13] = system: Tov-21-G; experiment: as above; conditions: Gynecologic cancer cell panel viability, ATPlite luminescence, 48 h; series mostly up to 57.5 µM
Outline: as §2

[14] = system: Tov112D; experiment: as above; conditions: Gynecologic cancer cell panel viability, ATPlite luminescence, 48 h; series mostly up to 57.5 µM
Outline: as §2

[15] = Drug repurposing screens with cells derived from glioblastoma tumor samples (AID 1345199); conditions: GBM patient neurospheres viability, ATP luminescence, 48 h; note: nearly all actives have a fitted effect of over 40% in size
Outline: (§3)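 Four patient lines of CD133+ GBM neurospheres were screened at several concentrations; hits were retested in those lines plus three slower-growing GBM lines, using 48-hour treatment and ATP-based viability.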

[16] = system: astro; experiment: as above; conditions: viability, ATP luminescence, 48 h; series mostly up to 45.9 µM
Outline: as §3

[17] = system: NIH3T3; experiment: qHTS assay to identify novel small-molecules to repurpose for Merkel cell carcinoma treatment (AID 1296009); conditions: MCC and control cell lines, CellTiter-Glo viability, 72 h; at 44.8 µM (top of the series) unless noted; note: nearly all actives have a fitted effect of over 60% in size
Outline: as §1

[18] = at 45.9 µM (top of the series), tumour line B
[19] = at 45.9 µM (top of the series), tumour line D
[20] = at 46 µM (top of the series), tumour line A
% is set by controls: 0 for no effect and ±100 for the full control effect.

CN1CCN(C(=O)O[C@H]2c3nccnc3C(=O)N2c2ccc(Cl)cn2)CC1
inactive: Potency [1] | Potency [2] | Potency [3] | Potency [4] | Potency [5] | Potency [6] | Potency [7] | Potency [8] | Potency [9] | Potency [10] | Potency [11] | Potency [12] | Potency [13] | Potency [14] | activity, negative = cell killing [15, 18] -4.94% | activity, negative = cell killing [15, 19] -12.7% | activity, negative = cell killing [15, 20] -22.2% | Potency [16]

CN(C)CCN(C)CCc1ccc(Cl)c(Cl)c1
inactive: Potency [1] | Potency [2]

CC(C)CC(N(C)C)C1(c2ccc(Cl)cc2)CCC1 (stereo not drawn)
inactive: outcome [17] | Potency [1] | Potency [2] | Potency [3] | Potency [4] | Potency [6] | Potency [7] | Potency [8] | Potency [9] | Potency [10] | Potency [11] | Potency [13] | Potency [14] | activity, negative = cell killing [15, 18] -27.3% | activity, negative = cell killing [15, 19] -16.7% | activity, negative = cell killing [15, 20] -28.1%

COC1(CS(=O)c2ccccc2)CCN(CCc2c[nH]c3ccc(F)cc23)CC1 (stereo not drawn)
inactive: Potency [1] | Potency [2]
